High-throughput results deposited in PubChem BioAssay by National Center for Advancing Translational Sciences (NCATS).
Pf growth 48h: inhibits P. falciparum growth in the first generation, 48 h; 310,000 tested, 5.9% active; AID 504832; P. falciparum luciferase growth in erythrocytes, 48 h; Potency, µM (top dose mostly 28.7 µM), hits mostly inhibitors
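Read-out is firefly luciferase luminescence from an integrated reporter in P. falciparum, so falling signal marks reduced parasite growth. Infected erythrocytes were at 2% hematocrit and 0.1% parasitemia (final) in Albumax-supplemented RPMI 1640.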
NS1 inh: inhibitors of influenza NS1 protein function; Potency, µM (doses to about 46.1 µM); 270,000 tested, 0.4% active; calls by dose curve; further: actives are rising curves; nearly all actives have a fitted effect of over 50% in size
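A cell-based growth assay was used: compounds that relieve NS1-induced slow growth of budding yeast raise OD600. Assay medium was yeast nitrogen base with ammonium sulphate and -URA supplement, pH 6.0, with 2% galactose.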
Pf growth 96h: inhibits malaria parasite growth, 96 h; Potency, µM (highest dose often 28.7 µM), most hits filed as inhibitors; AID 504834; P. falciparum luciferase reporter growth, 96 h; 320,000 tested, 6.9% active
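Compounds incubated with erythrocytes infected by luciferase-expressing P. falciparum (2% hematocrit, 0.05% parasitemia final) for 96 hours, 37 C in 5% CO2. Growth inhibition scored as decreased luciferase luminescence.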
Shiga toxin inh: inhibitors of Shiga toxin in Vero cells; AID 2315; Vero cells, Shiga toxin protein synthesis inhibition reporter; inhibition, % at 38.7 µM; 290,000 tested, 9.2% active; in the data active means inhibition mostly above about 28%, no sharp cut-off; inactive means mostly below about 43%
SARS PLpro yeast: blocks SARS-CoV papain-like protease in a yeast assay; Potency, µM (series often up to 32.9 µM), actives largely listed as activators; 330,000 tested, 0.19% active; S. cerevisiae expressing SARS-CoV PLpro, growth rescue; AID 485353; calls by dose curve; further: nearly all actives have a fitted effect of over 55% in size
CHX counter: counter-screen for Shiga toxin inhibitors: cycloheximide protein synthesis inhibition. cell reporter, cycloheximide protein synthesis inhibition counterscreen. max response, %. 300,000 tested, 12% active; in the data active means max response mostly above about 13%, no sharp cut-off; inactive means mostly below about 14%; further: read at 38.3 µM for the half of the compounds with a filed dose
Of the large screens only hits and unclear results are named; the others gave an inactive call. This is a sample that favours compounds with a hit; in the whole collection about 21% have one here. Unless noted, the call rests on the fitted dose curve; in most records, active means well fitted inhibition curve with a large enough effect; inconclusive means small, poorly fitted or top-dose-only effect, or another doubt; inactive means no such curve, though single readings can be large or run the other way.

COc1ccc(NC(=S)Nc2cccc([N+](=O)[O-])c2)cc1	none
COc1ccc2oc(=O)c(C(=O)Oc3ccc(NC(C)=O)cc3)cc2c1	Pf growth 96h inconclusive
O=S(=O)(c1ccc2c(c1)OCO2)N1CCN(c2nnnn2-c2ccccc2)CC1	Pf growth 48h inconclusive, Pf growth 96h inconclusive, CHX counter 36
CC(=O)Nc1ccc(NC(=O)CC2SC(=O)N(CC(=O)c3ccccc3)C2=O)cc1 (configuration not stated)	Pf growth 96h 10µM
O=C(CCS(=O)(=O)c1nc(-c2cccs2)cc(C(F)(F)F)n1)Nc1cc(Br)ccc1O	none (no result: Pf growth 48h, NS1 inh, Pf growth 96h, SARS PLpro yeast)
COc1ccccc1NS(=O)(=O)c1cc(C(=O)NCC(c2ccc(F)cc2)N2CCOCC2)ccc1C (configuration not stated)	Pf growth 48h 12µM, Pf growth 96h inconclusive (no result: NS1 inh, Shiga toxin inh, CHX counter)
C=C(C)COc1ccc2c(CC)cc(=O)oc2c1C	none
CC(C)(C)c1ccc(OCCCn2ccnc2)cc1	Pf growth 48h inconclusive, Pf growth 96h inconclusive, CHX counter 8.4
COc1ccc(-c2cc(C)no2)cc1S(=O)(=O)N1CCCN(Cc2ccccc2Cl)C1	Pf growth 48h inconclusive, Pf growth 96h 12µM
Cc1ccc(-c2cnc3ccccc3n2)cc1C	Pf growth 96h inconclusive, Shiga toxin inh 63, CHX counter 28
COc1cc(-c2nnc3sc(Cc4ccccc4)nn23)cc(OC)c1OC	Pf growth 48h inconclusive, Pf growth 96h 6.6µM
CCOC(=O)c1cc2c(ccc3nc(C)c(C)c32)[nH]c1C	Pf growth 48h inconclusive
Cc1nc2cc(-c3cccc(F)c3)nn2c(C)c1CCC(=O)NC(C)CCc1ccco1 (configuration not stated)	Pf growth 96h 10µM (no result: Pf growth 48h)
Cc1cc(C)n(-c2ccc(C(=O)Oc3ccc4c(c3)OCO4)cc2)n1	Shiga toxin inh 32, CHX counter 18
O=[N+]([O-])c1cc(Cl)cc2c1nc(NCCO)c1ccccc12	none
O=C(Nc1cccc(C(F)(F)F)c1)C(Sc1ncnc2ccccc12)c1ccccc1 (configuration not stated)	Pf growth 48h 7.4µM, Pf growth 96h inconclusive
Cc1cc(/C=N\NC(=O)COc2cccc3cccnc23)c(C)n1-c1ccccc1	Pf growth 48h inconclusive, Pf growth 96h 6.6µM, Shiga toxin inh 64, CHX counter 31
COc1ccc(-n2c(C)cc(C(=O)Cn3nc(C(=O)O)c4ccccc4c3=O)c2C)cc1	Pf growth 48h inconclusive, Pf growth 96h inconclusive, Shiga toxin inh 34, CHX counter 26
CCOC(=O)C1(CCOc2ccccc2)CCN(Cc2cccc(OC)c2OC)CC1	Pf growth 48h inconclusive, Pf growth 96h 10.4µM
O=S(=O)(c1cccc(F)c1)N1CCc2sccc2C1c1ccc(OC(F)(F)F)cc1 (configuration not stated)	Pf growth 48h 13µM, Pf growth 96h inconclusive
COc1ccc2cc(C(=O)C3CCCN(C(=O)CCc4cnn(C)c4)C3)ccc2c1 (configuration not stated)	Pf growth 96h inconclusive, Shiga toxin inh 43, CHX counter 27
Cn1cccc1C(=O)OCC(=O)NC(=O)NC1CCCCC1	CHX counter 41.0 (no result: NS1 inh)
Cc1nnc(SCc2nnc(-c3ccccc3Br)o2)s1	Pf growth 96h inconclusive, CHX counter 24 (no result: NS1 inh)
Cc1ccc(-n2nc3c(=O)n(C(C)C(=O)NCCCc4ccccc4)nc(C)c3c2C)cc1 (configuration not stated)	Pf growth 48h inconclusive, Pf growth 96h 8.28µM
S=C(NCCc1ccccc1)N1CCN(C2CCCCC2)CC1	Pf growth 48h inconclusive (no result: NS1 inh)
CC(C)(C)CC(=O)NC(=S)NCc1ccco1	none
CCNc1nc(-c2cc(C)n(Cc3ccco3)c2C)cs1	Pf growth 96h inconclusive, Shiga toxin inh 104, CHX counter 53
Cc1ccc(-n2c(N)cc(=O)nc2SCC(=O)N2CCN(c3ccccc3)CC2)cc1C	Pf growth 96h inconclusive
CCn1cc(-c2ccccc2)c(C(=O)O)c1-c1ccc(OC)cc1	none (no result: NS1 inh, Shiga toxin inh, CHX counter)
